# An excerpt weighted towards active compounds, which were near 2.5% of everything screened.
# D2 ag-1 – HTS Assay for Allosteric Agonists of the Human D2 Dopamine Receptor: Primary Screen for Agonists | D(2) dopamine receptor (Homo sapiens), P14416 | HEK293 T-REx D2 cells, calcium flux agonist mode | activation, % at 2 µM | 0.53% of 340,000 active | AID 485358, 2010;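 active = activation over 3 SD above normal in the single-dose calcium agonist read, cut at about 30% in these data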; also: 0% is about no effect
# Target sequence (P14416 whole entry, looked up): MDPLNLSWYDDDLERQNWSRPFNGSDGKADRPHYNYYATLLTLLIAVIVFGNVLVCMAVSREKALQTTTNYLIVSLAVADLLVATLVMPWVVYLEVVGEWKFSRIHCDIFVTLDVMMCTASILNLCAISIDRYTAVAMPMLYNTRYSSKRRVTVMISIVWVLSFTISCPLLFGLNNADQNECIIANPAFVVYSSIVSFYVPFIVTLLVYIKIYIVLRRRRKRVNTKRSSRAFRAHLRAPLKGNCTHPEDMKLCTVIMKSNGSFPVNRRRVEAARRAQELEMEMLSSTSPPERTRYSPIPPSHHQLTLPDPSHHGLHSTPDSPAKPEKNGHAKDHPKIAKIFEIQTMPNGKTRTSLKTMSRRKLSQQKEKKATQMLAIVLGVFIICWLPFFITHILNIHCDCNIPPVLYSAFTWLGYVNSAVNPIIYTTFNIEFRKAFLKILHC
#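 Tetracycline-induced HEK293 Trex cells with D2 receptor force-coupled to calcium signaling, plated overnight at 30 C and loaded with no-wash calcium dye. Calcium flux read kinetically for 180 s after compound addition; responses flag agonists.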
# D2 PAM-1 – HTS Assay for Positive Allosteric Modulators of the Human D2 Dopamine Receptor: Primary Screen for Potentiators. HEK293 T-REx D2, calcium flux, EC20 dopamine potentiation. potentiation, % at 10 µM. 0.34% of 340,000 active. AID 485347, 2010;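 active = potentiation over 3 SD above the plate norm, cut at about 30% in these data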; also: 0% is about no effect
#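 Potentiation of an EC20 dopamine calcium response measured kinetically over 180 s, after a preceding 180 s compound-only read flagging agonists. Cells: inducible Hek293 Trex D2 line, 4000/well, cultured overnight at 30 C before dye loading.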
# Anesthetic bind – qHTS Assay for Identification of Novel General Anesthetics; apoferritin/1-aminoanthracene competitive binding, fluorescence; Potency, µM (doses to about 77.5 µM), without a hit: top-dose activity change, negative = displacement, hits mostly inhibitors; 0.074% of 350,000 active; AID 485281, 2010; active = well fitted inhibition curve with a large enough effect; inconclusive = small, poorly fitted or top-dose-only effect; inactive = no such curve, though single readings can be large or run the other way; also: potency is read from the fitted curve at half-maximal effect; % is scaled to controls: 0 for no effect and ±100 for the full control effect; nearly all actives have a fitted effect of over 20% in size
# Target sequence (P02791 2-175 limits assumed): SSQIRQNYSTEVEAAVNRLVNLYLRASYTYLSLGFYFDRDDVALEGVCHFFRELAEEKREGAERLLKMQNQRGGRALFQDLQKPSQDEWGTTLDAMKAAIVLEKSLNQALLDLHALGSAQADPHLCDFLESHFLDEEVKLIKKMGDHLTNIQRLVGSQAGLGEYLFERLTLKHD
#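 Apoferritin-based anesthetic binding model; compound displacement of fluorescent 1-AMA measured as endpoint fluorescence after 10 minutes at room temperature, scaled to free-ligand and complex controls.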
# D2 PAM-2 – Beta-Arrestin HTS for Positive Allosteric Modulators of the Human D2 Dopamine Receptor: Potentiators; D(2) dopamine receptor (Homo sapiens), P14416; DiscoveRx D2 beta-arrestin cells, luminescence, 90 min; 100% = 57 uM dopamine signal; potentiation, % (test concentration not listed); 0.23% of 360,000 active; AID 624464, 2012; in the data active = potentiation above about 50%; inconclusive = mostly about 30% to 49%
#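 PathHunter D2 cells, attached overnight at 37 deg C, received compound in DMSO plus dopamine at EC20 (50 nM final) for 90 min at 37 deg C. Beta-arrestin recruitment was read as luminescence after 1 h with detection reagent at ambient temperature.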
# D2 antag – HTS Assay for Allosteric Antagonists of the Human D2 Dopamine Receptor: Primary Screen for Antagonists. HEK293 TREx D2 cells, calcium flux, dopamine EC80. 2% of 340,000 active. D(2) dopamine receptor (Homo sapiens), P14416. inhibition, % at 10 µM; in the data active = inhibition above about 30%; inactive = below that, where a call was filed; also: 0% is about no effect
#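 Measurement of antagonist activity uses fluorescent calcium dye in inducible HEK293 T-REx D2 cells: 10 s baseline, compound addition with 180 s read, EC80 dopamine addition with a further 180 s read.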
# D2 ag-2 – Beta-Arrestin HTS for Positive Allosteric Modulators of the Human D2 Dopamine Receptor: Agonists | AID 624465, 2012 | DiscoveRx PathHunter D2 beta-arrestin, luminescence, 90 min; 100% = 57 uM dopamine signal | 0.084% of 360,000 active | activation, % (test concentration not listed) | D(2) dopamine receptor (Homo sapiens), P14416; in the data active = activation above about 40%; inconclusive = between about 15% and that limit
#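 Agonist mode: compounds alone added to overnight-plated D2 PathHunter cells for 90 min at 37 C, with 57 uM final dopamine (EC100) defining full response. Beta-arrestin recruitment detected by chemiluminescent reagent, read after 1 h at ambient temperature.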
# Numbers without * were called inactive; ? = inconclusive; / = no result given.
SMILES,D2 ag-1,D2 PAM-1,Anesthetic bind,D2 PAM-2,D2 antag,D2 ag-2
CCOC(=O)N1CCC(Nc2c(Nc3ccc(C)c(C)c3)c(=O)c2=O)CC1,-1,-26,-9%,-18,57*,1
CC(C)(C)C1(c2ccccc2)NC(=O)N(CC(=O)N2CCOCC2)C1=O (configuration not stated),0,-17,-8%,10,44*,2
COc1ccc(C(=O)NC(NC(=O)c2ccc(OC)c(OC)c2)c2ccccc2F)cc1OC,0,13,-4%,-8,-8,-2
CCn1c(SCC(=O)Nc2ccccc2F)nnc1-c1ccoc1C,0,11,-8%,-2,7,-3
Cc1cc(C(=O)COC(=O)c2ccc3c(c2)NC(=O)CS3)c(C)n1CCc1ccc(Cl)cc1,-1,14,-4%,6,63*,2
O=C(Nc1ccc(F)c(F)c1)C1CCN(S(=O)(=O)c2cccc3nonc23)CC1,-2,30*,-14%,1,0,-16
CS(=O)(=O)c1nc(-c2ccc(Br)cc2)cc(-c2ccccc2)c1C#N,1,-3,?,0,41*,-2
CC(C)(O)C1CC[C@@](C)([C@@H]2CC[C@]3(C)[C@H]2[C@H](O)CC2[C@@]4(C)CCC(O)C(C)(C)C4C(OC4OC(CO)C(O)C(O)C4O[C@@H]4OCC(O)C(O)C4O)C[C@]23C)O1 (some centres not stated),/,/,/,-41,/,-2
c1csc(-c2nc3nc4ccccc4nc3n2Cc2ccc3c(c2)OCO3)c1,0,6,-16%,-1,-4,-1
CC(=O)Nc1ccc(Nc2c3c4c(cccc4n(C)c2=O)C(=O)c2ccccc2-3)cc1,8,14,-2%,-5,3,-3
Cc1cc(N2CCN(C)CC2)nc2ccc(NC(=S)NCCCN3CCc4ccccc4C3)cc12,1,-29,4%,-14,34*,-3
O=C(c1nc2ccccn2c1CNCCCn1ncc2ccccc21)N1CCOCC1,0,-8,-4%,-7,-6,-2
O=c1cc(-c2c(F)c(F)c(F)c(F)c2F)oc2ccccc12,0,18,-20%,-18,-9,-3
CCN(CC)CCNC(=O)c1cc2c(-c3ccc(Cl)cc3)nn(C)c2s1,7,-14,-16%,10,2,0
CCOC(=O)c1c(C)n(-c2ccc(C)cc2)c2ccc(O)c(CN(C)C)c12,0,-10,-16%,-8,40*,4
COc1ccc(S(=O)(=O)NCC2CCC(C(=O)NCCCN3CCCC3=O)CC2)cc1 (configuration not stated),0,15,2%,-7,32*,-4
COc1ccc(C2C(C(=O)O)CCC(=O)N2c2ccc(OC)cc2)cc1 (configuration not stated),0,4,-9%,-7,18,-2
COc1cc(/C=N/NC(=O)c2c(-c3ccccc3)noc2C)cc(OC)c1OC,-2,-21,-2%,8,56*,7
COc1ccc(CN2CCC(N(CCc3ccccc3)Cc3ccccc3)CC2)c(OC)c1,-1,-32,-18%,-17,35*,-1
NCCCC(=O)N1c2ccccc2Sc2ccc(Cl)cc21,1,-8,-11%,-13,-6,-3
O=C(c1c(F)cccc1F)N1CCC(O)(c2cccnc2)CC1,/,/,-13%,-1,/,1
CCOC(=O)C1(CCOc2ccccc2)CCN(S(=O)(=O)N(C)C)CC1,1,5,-11%,9,43*,8
O=C(O)CC1(CC(=O)N2CCC(C(=O)O)CC2)CCCC1,1,7,1%,-2,12,-3
CCOc1cc(C=NN2CCCCCC2)ccc1O,/,/,/,51*,/,3
CCCCN(C(=O)c1ccc2c(c1)OCO2)C1CCS(=O)(=O)C1 (configuration not stated),2,2,/,0,-26,-3
SMILES,D2 ag-1,D2 PAM-1,Anesthetic bind,D2 PAM-2,D2 antag,D2 ag-2
CC(CC(=O)O)CC(=O)Nc1cc([N+](=O)[O-])ccc1O (configuration not stated),1,-1,-14%,-13,9,-6
COC(=O)c1ccc(/C=N/OCC(=O)NC2CCCCCCC2)cc1,0,20,7.9µM*,-3,2,-3
COC(=O)c1sccc1NC(=O)Cc1ccc(Br)cc1,-1,-6,5%,-8,42*,2
Cc1cc(NC(=O)Cn2c(=O)oc3ccccc32)no1,0,4,/,-3,33*,-3
COCc1nnc(NC(=O)c2ccc(S(=O)(=O)N3CCCCCC3)cc2)o1,0,32*,-14%,-2,7,0
O=C(N/N=C/c1ccc(O)c(O)c1O)/C(=C/c1ccc([N+](=O)[O-])cc1)NC(=O)c1ccccc1,0,-5,?,19,-6,14
O=C(CN1C(=O)NC2(CCCCCC2)C1=O)N1CCN(c2ccc(F)cc2)CC1,1,-2,/,-7,-10,-1
O=C(CCNS(=O)(=O)c1ccc(OC(F)(F)F)cc1)NCCc1c[nH]c2ccccc12,0,3,/,7,40*,7
CCn1c(/C=C/N(C(C)=O)c2ccccc2)[n+](CC)c2ccc(Cl)cc21,2,-1,-2%,-17,-5,-2
CCOc1cccc(C2C(C(=O)c3ccc(C)o3)=C(O)C(=O)N2c2nccs2)c1 (configuration not stated),0,11,-13%,12,21,-4
O=C(CSc1nc2ccc(N3CCOCC3)cc2c(=O)n1CCc1ccccc1)NCC1CCCO1 (configuration not stated),1,/,-8%,6,41*,14
CCCOC(=O)c1cccc(NC(=O)COc2ccc([N+](=O)[O-])cc2)c1,-1,-22,-17%,-20,33*,-3
CC1(C)CC(=O)c2c(Cc3ccccc3)noc2C1,0,10,?,-18,7,-3
CCN1CCN(c2ccc(S(=O)(=O)N3CCOCC3)cc2NC(=O)CCOc2ccccc2)CC1,1,-18,-10%,-27,32*,-4
Cc1ccc(-n2nnnc2SCC(=O)Nc2ccc(N3CCN(C)CC3)cc2)c(C)c1,0,6,-16%,-20,18,-1
OC(COc1ccccc1)CN1CCN(c2ccccc2)CC1 (configuration not stated),/,/,/,-43,/,2
